# Assay results from article PMC7862700, “An all-to-all approach to the identification of sequence-specific readers for epigenetic DNA modifications on cytosine”.
# How the values were obtained:
# Experiment in all cases: DAPPL (digital affinity profiling via proximity ligation, sequencing); 10 mM Tris-HCl pH 7.5, 50 mM NaCl, 1 mM DTT, 4% glycerol, room temperature, 30 min; GST-TFs on glutathione beads, 16-mer random dsDNA library, 0.1% formaldehyde crosslink after washing; high values mean tight binding
# Conditions in all cases: protein: recombinant; tags: N-terminal GST; dsDNA, one strand shown
# ETV1 = ETV1 (Homo sapiens, UniProt P50549 1-477)
# Chain of ETV1 (P50549 whole entry, the tested form may be a part): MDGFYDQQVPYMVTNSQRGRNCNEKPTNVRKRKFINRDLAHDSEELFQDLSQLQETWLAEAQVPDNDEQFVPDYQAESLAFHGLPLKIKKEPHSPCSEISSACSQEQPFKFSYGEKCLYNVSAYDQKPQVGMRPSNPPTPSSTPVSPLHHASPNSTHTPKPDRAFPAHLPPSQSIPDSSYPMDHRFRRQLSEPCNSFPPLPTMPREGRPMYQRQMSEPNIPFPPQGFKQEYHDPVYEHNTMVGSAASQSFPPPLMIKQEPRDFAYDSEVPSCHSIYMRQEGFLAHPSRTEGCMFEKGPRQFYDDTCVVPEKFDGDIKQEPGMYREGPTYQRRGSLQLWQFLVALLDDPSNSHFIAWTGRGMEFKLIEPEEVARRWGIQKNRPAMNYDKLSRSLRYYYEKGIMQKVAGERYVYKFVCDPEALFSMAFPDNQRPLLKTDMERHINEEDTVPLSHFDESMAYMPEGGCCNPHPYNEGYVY
# In short: (§1)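 Each value of binding signal is a hexamer's read frequency for a factor divided by the same hexamer's frequency in the tag-only sample. Barcoded, bead-captured GST fusions of human transcription factors made in yeast were pooled with that sample and incubated with 200 nmole of a random double-stranded 16-mer DNA library in Tris/NaCl/DTT/glycerol buffer at room temperature for 30 min. Washing, 0.1% formaldehyde crosslinking, proximity ligation, PCR and Illumina NextSeq500 sequencing followed.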
# ERF = target: T1, ERF (Homo sapiens, UniProt P50548 1-548)
# T1 sequence: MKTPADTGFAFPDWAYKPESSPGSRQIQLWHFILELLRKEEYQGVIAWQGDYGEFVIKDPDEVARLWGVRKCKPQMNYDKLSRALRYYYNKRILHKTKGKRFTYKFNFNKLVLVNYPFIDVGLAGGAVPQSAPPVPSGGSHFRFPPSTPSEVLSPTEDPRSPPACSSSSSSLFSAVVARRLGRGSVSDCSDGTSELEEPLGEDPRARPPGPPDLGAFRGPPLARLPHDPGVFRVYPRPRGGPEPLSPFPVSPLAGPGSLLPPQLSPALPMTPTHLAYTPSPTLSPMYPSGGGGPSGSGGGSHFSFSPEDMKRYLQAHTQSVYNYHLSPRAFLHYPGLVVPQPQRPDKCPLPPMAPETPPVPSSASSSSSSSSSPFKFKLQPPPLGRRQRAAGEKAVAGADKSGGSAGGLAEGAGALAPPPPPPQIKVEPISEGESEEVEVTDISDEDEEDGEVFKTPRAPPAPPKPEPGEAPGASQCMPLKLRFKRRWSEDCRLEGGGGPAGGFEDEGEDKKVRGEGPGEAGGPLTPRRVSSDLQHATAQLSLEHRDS
# In short: as §1
# ETV3L = target: T2, ETV3L (Homo sapiens, UniProt Q6ZN32 1-361)
# T2 sequence: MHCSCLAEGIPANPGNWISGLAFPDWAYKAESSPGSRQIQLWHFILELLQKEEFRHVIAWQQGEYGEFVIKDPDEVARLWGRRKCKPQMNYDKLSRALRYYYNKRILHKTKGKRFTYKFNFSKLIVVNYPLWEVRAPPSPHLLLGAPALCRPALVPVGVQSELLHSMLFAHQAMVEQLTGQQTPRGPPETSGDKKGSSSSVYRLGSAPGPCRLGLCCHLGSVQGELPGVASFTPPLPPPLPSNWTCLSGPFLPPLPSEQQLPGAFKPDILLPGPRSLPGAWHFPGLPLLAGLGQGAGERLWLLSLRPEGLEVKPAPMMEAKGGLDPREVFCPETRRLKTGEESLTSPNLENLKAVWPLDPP
# In short: as §1
# ETS2 = target: T3, ETS2 (Homo sapiens, UniProt P15036 1-469)
# T3 sequence: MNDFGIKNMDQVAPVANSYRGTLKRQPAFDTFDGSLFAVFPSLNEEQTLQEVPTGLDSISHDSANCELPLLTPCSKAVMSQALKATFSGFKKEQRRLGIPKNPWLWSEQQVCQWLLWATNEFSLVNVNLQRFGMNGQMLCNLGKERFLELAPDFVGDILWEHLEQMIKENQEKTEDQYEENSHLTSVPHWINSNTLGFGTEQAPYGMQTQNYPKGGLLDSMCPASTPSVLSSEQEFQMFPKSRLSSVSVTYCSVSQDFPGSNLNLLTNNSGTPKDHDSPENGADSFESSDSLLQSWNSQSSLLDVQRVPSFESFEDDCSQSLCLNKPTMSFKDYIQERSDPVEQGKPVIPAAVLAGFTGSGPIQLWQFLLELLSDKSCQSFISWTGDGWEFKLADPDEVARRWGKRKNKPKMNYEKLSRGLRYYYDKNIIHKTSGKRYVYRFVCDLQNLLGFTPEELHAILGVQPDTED
# In short: as §1
# SPDEF = target: T4, SPDEF (Homo sapiens, UniProt O95238 1-335)
# T4 sequence: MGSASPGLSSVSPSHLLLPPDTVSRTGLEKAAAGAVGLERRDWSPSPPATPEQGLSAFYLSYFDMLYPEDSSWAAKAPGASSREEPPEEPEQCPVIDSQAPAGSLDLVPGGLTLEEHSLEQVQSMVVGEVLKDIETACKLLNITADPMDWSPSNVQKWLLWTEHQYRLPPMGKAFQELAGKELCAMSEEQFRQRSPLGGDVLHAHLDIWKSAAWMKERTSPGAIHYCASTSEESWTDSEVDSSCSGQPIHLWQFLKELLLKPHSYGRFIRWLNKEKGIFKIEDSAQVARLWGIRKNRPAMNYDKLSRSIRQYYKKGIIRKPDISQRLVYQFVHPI
# In short: as §1
# ETV7 = target: T5, ETV7 (Homo sapiens, UniProt Q9Y603 1-341)
# T5 sequence: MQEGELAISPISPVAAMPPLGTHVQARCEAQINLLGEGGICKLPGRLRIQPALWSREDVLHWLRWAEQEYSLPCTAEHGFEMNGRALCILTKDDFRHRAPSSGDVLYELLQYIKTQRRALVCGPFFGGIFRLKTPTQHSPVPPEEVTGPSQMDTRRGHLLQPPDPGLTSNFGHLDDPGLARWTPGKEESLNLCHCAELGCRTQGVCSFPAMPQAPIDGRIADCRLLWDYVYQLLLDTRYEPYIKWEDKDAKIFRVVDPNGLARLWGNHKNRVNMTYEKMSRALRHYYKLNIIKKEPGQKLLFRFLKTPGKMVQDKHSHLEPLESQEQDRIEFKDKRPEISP
# In short: as §1
# ELF5 = target: T6, ELF5 (Homo sapiens, UniProt Q9UKW6-2 1-255)
# T6 sequence: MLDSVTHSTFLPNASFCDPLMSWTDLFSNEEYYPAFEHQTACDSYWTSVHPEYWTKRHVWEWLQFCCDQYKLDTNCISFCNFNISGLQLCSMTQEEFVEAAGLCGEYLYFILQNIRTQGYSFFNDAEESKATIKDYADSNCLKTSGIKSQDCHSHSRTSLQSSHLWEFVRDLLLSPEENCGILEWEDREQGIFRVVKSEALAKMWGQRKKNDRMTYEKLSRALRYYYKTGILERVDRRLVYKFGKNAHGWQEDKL
# In short: as §1
# ETV3 = target: T7, ETV3 (Homo sapiens, UniProt P41162-2 1-143)
# T7 sequence: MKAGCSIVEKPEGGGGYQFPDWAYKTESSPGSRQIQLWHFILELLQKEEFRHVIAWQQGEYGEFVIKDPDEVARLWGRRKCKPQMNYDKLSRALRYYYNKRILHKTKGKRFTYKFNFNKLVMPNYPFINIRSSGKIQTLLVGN
# In short: as §1
# ETV6 = ETV6 (Homo sapiens, UniProt P41212 1-452)
# Chain of ETV6 (P41212 whole entry): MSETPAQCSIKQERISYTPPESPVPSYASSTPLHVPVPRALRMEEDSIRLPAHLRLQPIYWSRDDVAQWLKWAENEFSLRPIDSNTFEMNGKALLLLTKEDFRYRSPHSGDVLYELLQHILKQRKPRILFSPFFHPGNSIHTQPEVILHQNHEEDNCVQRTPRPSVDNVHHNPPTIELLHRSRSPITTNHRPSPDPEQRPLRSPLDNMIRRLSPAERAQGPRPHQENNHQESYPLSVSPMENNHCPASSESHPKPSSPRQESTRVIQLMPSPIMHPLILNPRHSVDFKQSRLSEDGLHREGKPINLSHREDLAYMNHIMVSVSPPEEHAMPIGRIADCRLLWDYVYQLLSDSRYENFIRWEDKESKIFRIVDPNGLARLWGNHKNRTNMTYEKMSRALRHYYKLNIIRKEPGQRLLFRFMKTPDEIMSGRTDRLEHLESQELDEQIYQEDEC
# In short: as §1
sequence,measurement,setting,value
ATAAAT,binding signal,ETV1,"1.13 fold enrichment (6-mer frequency, TF over GST control)"
same,binding signal,ERF,"1.19 fold enrichment (6-mer frequency, TF over GST control)"
same,binding signal,ETV3L,"1.18 fold enrichment (6-mer frequency, TF over GST control)"
same,binding signal,ETS2,"1.19 fold enrichment (6-mer frequency, TF over GST control)"
same,binding signal,SPDEF,"1.17 fold enrichment (6-mer frequency, TF over GST control)"
same,binding signal,ETV7,"1.14 fold enrichment (6-mer frequency, TF over GST control)"
same,binding signal,ELF5,"1.08 fold enrichment (6-mer frequency, TF over GST control)"
same,binding signal,ETV3,"1.19 fold enrichment (6-mer frequency, TF over GST control)"
same,binding signal,ETV6,"1.25 fold enrichment (6-mer frequency, TF over GST control)"
